In PubChem BioAssay (Tox21):
Results filed as inconclusive are left out. Where a call stands in place of a potency, no number is given. A number with no mark means an inactive call. Calls of active or inactive are those of the source. Calls follow the shape of the dose curve; as a rule, active = well fitted cell-killing curve with a large enough effect in the repeat runs; inconclusive = weak or mixed curves, or effect the other way; inactive = flat fitted curve, though single readings scatter.

Assay: qHTS assay to identify small molecule agonists of the constitutive androstane receptor (CAR) signaling pathway - cell viability counter screen (AID 1224836); also: nearly all actives have a fitted effect of over 45% in size
Settings: HepG2-CYP2B6-hCAR viability, CellTiter-Fluor, 23 h, PK11195 added to every well; series mostly up to 92.4 µM
Text: U.S. Tox21 Program National Center for Advancing Translational Sciences [NCATS] NIH Chemical Genomics Center [NCGC] U.S. Environmental Protection Agency [EPA] National Institutes of Environmental Health Sciences [NIEHS] National Toxicology Program [NTP] U.S. Food and Drug Administration [FDA] Tox21 Assay Overview: The constitutive androstane receptor (CAR) is a nuclear receptor which regulates multiple drug metabolizing enzymes (DMEs) and transporters. Activating CAR will generally increase the transcription and subsequent translation of CYP2B6 and CYP3A4. These two DMEs represent about 50% of the drug metabolizing potential in the body. […] Recently, there have also been studies performed indicating CARs role in energy metabolism and cancer therapy. Therefore, inducing CARs activity could have a potential effect on diabetes and cancer. Identifying environmental toxins and compounds which modulate CAR, through the use of the Tox21 10K compound collection, will be an important step in determining the toxicity and potential therapeutic effects these factors will have on the human body. To differentiate true CAR agonists from cytotoxic substances, the assay is multiplexed with a cell viability assay.
Tox21 Assay Protocol Summary: A double-stable (hCAR and CYP2B6-2.2kb) transfected cell line, derived from human hepatoma (HepG2) cells, was utilized for the duration of the quantitative high-throughput screens. The HepG2-CYP2B6-hCAR cells were dispensed at 2500 cells/4 uL/well in 1536-well white solid bottom plates using a Multidrop Combi. After the assay plates were incubated at 37 C/5% CO2 for 4 hrs, 23 nL of compounds at 15 concentrations (from 5-48 columns) or positive control (from 1 to 4 columns) were transferred to the assay plates using a Pintool station. One uL of PK11195 (final concentration = 0.75 uM) was added, using a Flying Reagent Dispenser, inside each well. After a 23 hr incubation period at 37 C/5% CO2, 1 uL of CellTiter-Fluor reagent was added into each well of the assay plates using a Flying Reagent Dispenser. The fluorescence intensity in the plates was then measured using a ViewLux plate reader.
Potency is read from the fitted curve at half-maximal effect.

Row | Structure (SMILES) | Potency | viability change, negative = cytotoxic
1 | CC(C)(C)OCC1CO1 (stereo not given) | inactive | –
2 | CCCC(=O)Nc1ccc(O)c(C(C)=O)c1 | inactive | –
3 | CN(C)c1ccc(CCO)cc1 | inactive | –
4 | CN(Cc1ccc(C(C)(C)C)cc1)Cc1cccc2ccccc12 | inactive | –
5 | OC(C#CCN1CCCC1)(c1ccccc1)c1ccccc1 | inactive | –
6 | CCCCCCCCCCCCCCOS(=O)(=O)O | inactive | –
7 | Nc1ccc(N)c2c1C(=O)c1ccccc1C2=O | 17.2 µM (active) | –
8 | CC(CSC(=O)c1ccccc1)C(=O)N1C[C@@H](Sc2ccccc2)C[C@H]1C(=O)O (stereo not given in full) | – | 5.15% [at 19 µM]
9 | CCCCOC(=O)CCCCCCCC(=O)OCCCC | inactive | –
10 | CN(C)C(=O)NC1(c2ccccc2)CCN(CC[C@@]2(c3ccc(F)c(F)c3)CN(C(=O)c3ccccc3)CCO2)CC1 | inactive | –
11 | COC(=O)C1=C(C)NC(COC(N)=O)=C(C(=O)OC(C)C)C1c1cccc(Cl)c1Cl (stereo not given) | inactive | –
12 | CCCCc1ncc(/C=C(\Cc2cccs2)C(=O)O)n1Cc1ccc(C(=O)O)cc1 | inactive | –
13 | O=C(O)CC(=O)C(=O)O | inactive | –
14 | O=C1OC(=O)C2C3C=CC(C3)C12 (stereo not given) | inactive | –
15 | C#C[C@]1(O)CC[C@H]2[C@@H]3CCc4cc(OC5CCCC5)ccc4[C@H]3CC[C@@]21C | inactive | –
16 | O=C(O)c1ccc(-n2nc(-c3ccccc3O)nc2-c2ccccc2O)cc1 | inactive | –
17 | O=CC1CC=CCC1 (stereo not given) | inactive | –
18 | CCCCCCCCCOS(=O)(=O)O | inactive | –
19 | C[C@@H]1C[C@H]2O[C@@]3(O[C@@H]2C(C)(C)O)[C@H](O)[C@@]2(C)[C@@H]4CC[C@H]5C(C)(C)[C@@H](O[C@@H]6OC[C@@H](O)[C@H](O)[C@H]6O)CC[C@@]56C[C@@]46CC[C@]2(C)[C@@H]13 | inactive | –
20 | N=c1ccn2c(n1)O[C@H]1[C@H](O)[C@@H](CO)O[C@H]12 | inactive | –

Row | Structure (SMILES) | Potency | viability change, negative = cytotoxic
21 | CCOC(=O)NCCOc1ccc(Oc2ccccc2)cc1 | inactive | –
22 | CC1=CCCC(C)(C)C12CCC(C)O2 (stereo not given) | inactive | –
23 | COCCCN1CCC(NC(=O)c2cc(Cl)c(N)c3c2OCC3)CC1 | inactive | –
24 | COc1cc(C(=O)OCCCN2CCCN(CCCOC(=O)c3cc(OC)c(OC)c(OC)c3)CC2)cc(OC)c1OC | inactive | –
25 | C[C@@H](c1ncncc1F)C(O)(Cn1cncn1)c1ccc(F)cc1F (stereo not given in full) | inactive | –
26 | CC(=O)[O][Al] | inactive | –
27 | COS(=O)(=O)C(F)(F)F | inactive | –
28 | O=C(O)C1(C(=O)Nc2ccc(Cl)cc2Cl)CC1 | inactive | –
29 | CCCCCCCCCCCCN1CCCCCC1=O | inactive | –
30 | CC(=O)c1ccc2c(c1)N(CCCN1CCC(CCO)CC1)c1ccccc1S2 | inactive | –
31 | CCCCNc1ccc(C(=O)OCCOCCOCCOCCOCCOCCOCCOCCOCCOC)cc1 | inactive | –
32 | Cc1ncc(CO)c(C=O)c1O | inactive | –
33 | CCCCCCCCCCCCCCCCCCOS(=O)(=O)O | inactive | –
34 | CC(C)Cc1ccc(C(C)C(=O)OCc2ccccn2)cc1 (stereo not given) | inactive | –
35 | C/C=C/C(=O)CC | – | 4.38% [at 19 µM]
36 | Cc1oc2c(NC(=O)c3c(Cl)cccc3Cl)cccc2c1C(C)(C)O | inactive | –
37 | C=CCOC(=O)CCC1CCCCC1 | inactive | –
38 | CCC(C)c1cc(C(C)(C)C)c(O)c(C(C)(C)C)c1 (stereo not given) | inactive | –
39 | CN(C)CCN(Cc1ccccc1)c1ccccn1 | inactive | –
40 | O=C(OCCCCCCOC(=O)c1ccccc1)c1ccccc1 | inactive | –
